# From ChEMBL document CHEMBL3988442, “University of Dundee, Small-Polar-MMV Screening Library” (2021)
# The campaign covered roughly 48,000 compounds. About 13,000 (27%) showed an effect of 50% or more. This is one part of the list.
# Tested on: Wolbachia pipientis
# Test: Anti-Wolbachia Cell-Based Screen
# Format: functional
# Set-up: scale not given: in the data most compounds retested in dose-response had high values
# Details: 5 µM
row,SMILES,Percent Effect
1,CO[C@@H]1CCN(c2ncc(F)cn2)[C@@H]2CN(Cc3cccnc3)C[C@@H]21.O=C(O)C(F)(F)F.O=C(O)C(F)(F)F.O=C(O)C(F)(F)F,-6.486%
2,CC(=O)N1CCN(c2cc(CCNC(=O)C(C)C)nc(C3CC3)n2)CC1,74.84%
3,COc1ccccc1OCCC(=O)NCc1ncc(C)c(OC)c1C,-4.89%
4,CC(C)c1n[nH]c(C2CN(C(=O)c3cc(C4CC4)on3)CCO2)n1 (centres undefined),113.9%
5,CCCS(=O)(=O)N1CCC2(CC1)CN(c1ccccn1)CCO2.O=C(O)C(F)(F)F,3.761%
6,CN(C)C[C@H]1OC[C@@H]2CN(C(=O)NCc3cccc(F)c3)CC[C@@H]21.O=C(O)C(F)(F)F,-10.24%
7,CNC(=O)c1cccc(C2CNCCN2C(=O)c2ccn(C)n2)c1 (centres undefined),140.8%
8,Cc1cc(NC2CCN(c3ccc(F)cc3)CC2)n2nc(C)cc2n1,-5.138%
9,COc1cc(C)ccc1C(=O)N1CCC2(CCC(=O)N(C(C)C)C2)CC1,-6.21%
10,O=C1CCC2(CCCN(c3ncnc4[nH]cnc34)C2)CN1CCCO (centres undefined),-3.767%
11,Cc1[nH]ncc1C(=O)N1CCCC(n2cncn2)C1 (centres undefined),-1.83%
12,Cn1ccc(C(=O)N2CCC(Cc3cnc4[nH]ccc4c3)CC2)n1,-9.979%
13,Cc1cc(-c2nccs2)nc(C2CCN(Cc3ccccn3)CC2)n1,103.9%
14,CC(C)(C)CNC[C@H]1Cn2ccnc2CO1,-18.46%
15,CC(NCCCn1ccnc1)c1ccc(N2CCCS2(=O)=O)cc1 (centres undefined),-4.666%
16,COCCOCCCC(=O)N1CCC(Cc2ccccc2OC)CC1,-18.09%
17,CC(C)COCC(NC(=O)CSc1nnc[nH]1)c1ccco1 (centres undefined),34.68%
18,CC(C)(C)NC(=O)C[C@@H]1CCNC[C@@H]1Cc1cc(C(C)(C)C)on1,-4.858%
19,CO[C@@H]1CCN(c2nnc(C)s2)C[C@@H]1Cc1ccccc1.O=C(O)C(F)(F)F,97%
20,Cc1nc(CN2CCN(C(=O)c3ccnc(N(C)C)c3)CC2)cs1,110.9%
21,Cc1nc(CN2CCN(CC(=O)Nc3c(C)cccc3C)CC2)no1,0.7695%
22,CCCc1nnc(NC(=O)NC2CCOc3ccccc32)s1 (centres undefined),-4.049%
23,Cc1cnccc1N1CCN(C(=O)CCCN2CCCCC2)CC1,-8.637%
24,CCNc1ccnc(N2Cc3cnc(CC(C)C)nc3C2)n1,8.628%
25,O=C(c1cc(COc2ccc3c(c2)OCO3)[nH]n1)N1CC=CC1CO (centres undefined),-1.873%
26,Cc1nn(C)c(N2CCOCC2)c1CNCC1CCN(C2CC2)C1 (centres undefined),-9.16%

row,SMILES,Percent Effect
1,CN(C)C(=O)COCC1CN(C2CCC2)Cc2ncn(C)c21.O=C(O)C(F)(F)F.O=C(O)C(F)(F)F (centres undefined),85.57%
2,Cc1cccc(CN2C[C@@H]3COC[C@]3(CNC(=O)N3CCCC3)C2)n1.O=C(O)C(F)(F)F.O=C(O)C(F)(F)F,5.948%
3,CC(C)NC(=O)CCNC(=O)c1cc(Br)cn1C(C)C,8.916%
4,Nc1ccc(C(=O)N2CCC(Oc3cccc(C(F)(F)F)c3)CC2)cn1,-4.227%
5,CCC(=O)N1CCN(C(=O)Nc2cccc(N3CCOCC3)c2)CC1,-13.34%
6,Cc1nccn1-c1ccc(=O)n(CCNC(=O)c2c(F)cccc2Cl)n1,122.2%
7,CC(C)c1cc(C(=O)N2CCC3(CCc4ccccc4C(=O)N3)C2)no1 (centres undefined),122.1%
8,O=C(CCc1ccncc1)N1CCc2c(ncnc2N2CCOCC2)C1,-13.92%
9,Cc1ccc(N2CCCC3(CCN(C(=O)NC4CCCC4)C3)C2)nn1 (centres undefined),1.477%
10,CCCN1CCCN(C(=O)c2ccc(Oc3cccnc3)cc2)CC1,1.766%
11,Cc1nn(C)c(Cl)c1C1CCCN1c1ncnc2c1CCC2 (centres undefined),16.41%
12,CO[C@@H]1CC[C@H]2[C@H]1OCCN2C(=O)c1nn(C)c2ccccc12,115.4%
13,CN(C)CC(=O)N1Cc2nc(C(=O)N3CCCN(C)CC3)oc2C1,106%
14,Cn1nc(CN2CCCC2)c2c1CN(C(=O)c1cnccn1)CC2,-11.87%
15,Cc1cc(CNC(=O)C2CCC(=O)N(Cc3ccccc3F)C2)on1 (centres undefined),-7.53%
16,Cc1ccc(N2CCCC3(COCCN(c4ncccn4)C3)C2)nn1.O=C(O)C(F)(F)F (centres undefined),82.98%
17,CCN1Cc2cc(OC)ccc2N(CC(C)(C)O)CCC1=O,102.5%
18,Cc1nc(NCCN2CCCC2=O)cc(C2CN(C)CCO2)n1 (centres undefined),121.4%
19,Cc1nn(C)c(N(C)C)c1CNCc1cccc(Br)c1,-4.706%
20,Cc1cccnc1CNC[C@H]1Cn2cc(-c3ccccc3)nc2CO1,6.747%
21,Cc1ccc2[nH]c(CNC(=O)C3CC4(CCNCC4)CN3C)nc2c1C (centres undefined),105.7%
22,O=C(O)C(F)(F)F.O=C([C@H]1CN(Cc2ccoc2)C[C@H]2OCC[C@@H]12)N1CCCCO1,-7.154%
23,COCCn1/c(=N\C(=O)CN(C)S(C)(=O)=O)sc2cc(C)ccc21,-2.711%
24,CC[C@@]1(O)CCN(C(=O)c2ccc(CN3CCCCCC3)cc2)C[C@H]1O,-35.93%
25,CN1CCCN(C(=O)c2nc3c(n2C)CCN(c2ncccn2)C3)CC1,6.305%
26,CC(C)c1noc(C2CCCN2C(=O)Cc2cn3ccsc3n2)n1 (centres undefined),5.125%

row,SMILES,Percent Effect
1,CCc1nc(CN(C)C(=O)c2cc(CN(CC)CC)c(CC)o2)no1,113.6%
2,O=C(NCc1nnc2n1CCCC2)N1CCc2ccccc2C1,5.135%
3,O=C(CN1CC(c2nc(-c3cccs3)no2)C1)NCC1CCCO1.O=C(O)C(=O)O (centres undefined),11.99%
4,CC(C)N1CCC2(C=C(C(=O)N(C)C)c3ccccc32)CC1.O=C(O)C(F)(F)F,-1.303%
5,Cc1cccc2c(=O)n(C(C)Cc3cccnc3)cnc12 (centres undefined),5.15%
6,CC(CO)NC(=O)Nc1ccc(Cl)cc1OCC(F)(F)F (centres undefined),-4.812%
7,COc1cccc(-c2noc(C3CCN(Cc4ccc(C)cc4)C3)n2)c1.Cl (centres undefined),91%
8,CC1(C)CN(CC(F)(F)F)CCN1CC(N)=O,0.007489%
9,O=C([C@@H]1COC[C@H]2CN(C3CCCCC3)C[C@H]21)N1CCOCC1,-4.013%
10,Cc1noc([C@@]23CCO[C@@H]2CCN(C(=O)c2c(C)noc2C)C3)n1,-5.968%
11,Fc1ccc(C(CNc2ccncn2)N2CCCCC2)cc1 (centres undefined),113.6%
12,COc1ccc(S(=O)(=O)NCC(c2cccn2C)N(C)C)cc1F (centres undefined),1.104%
13,Cc1nc2cc(=O)[nH]n2c(C)c1CC(=O)Nc1cnn(C(C)(C)C)c1,-8.028%
14,Cc1cccc(-c2noc([C@@H]3C[C@@H](O)CN3Cc3ccc(CO)o3)n2)c1,5.801%
15,CCc1cc(CN(C)C(=O)C2CC(=O)N(c3cccc(O)c3)C2)on1 (centres undefined),-10.41%
16,COc1cc(C)nc(N2CCN(C(=O)CCc3cscn3)CC2)n1,-12.29%
17,COc1ccccc1CN1C(=O)O[C@@H]2CN(CC3CC3)C[C@@H]21,6.078%
18,CCN1C(=O)C2(CCOCC2)c2cc(NC(=O)c3cccn3C)ccc21,0.2171%
19,CCn1cc(N2Cc3nc(N4CCOCC4)ncc3C2=O)cn1,28.99%
20,Cc1ccccc1C(=O)N1CC2(COC(C)(C)OC2)C1,-1.566%
21,CCOC(=O)C1(Cc2ccccc2)CCCN(Cc2nccn2CC)C1 (centres undefined),6.244%
22,COc1ccc(CNC(=O)CN2CCc3ccccc32)cc1,5.049%
23,CC(C(=O)Nc1ccc2ccccc2c1)N1CCC(n2ccnc2)CC1 (centres undefined),14.62%
24,Cc1nc(CN2CCOC(Cn3cncn3)C2)nc2ccccc12 (centres undefined),-10.51%
25,Cc1noc(C(C)N2CCN(CCn3ccccc3=O)CC2)n1 (centres undefined),1.866%
26,Clc1cnccc1N1CCC(OC2CCOCC2)CC1,-17.26%

row,SMILES,Percent Effect
1,O[C@H]1[C@H](NCCc2cnccn2)c2ccccc2C12CCNCC2,1.46%
2,CN(C)Cc1cn2c(n1)CN(CC1CCCC1)CC2.O=C(O)C(F)(F)F.O=C(O)C(F)(F)F,-16.91%
3,CCN(CC)CCNC(=O)CCc1c(C)nn(-c2ccccc2Cl)c1C,121.6%
4,O=C(NCc1cnn2ccccc12)NC1CCCC1,-4.156%
5,O=C1CC2(CCN(Cc3ccoc3)C2)CN1c1ccc2c(c1)OCO2 (centres undefined),2.94%
6,CC(=O)N1CCC(c2nn(C)c3nccnc23)C1 (centres undefined),104.2%
7,O=C(COc1ccccc1)NCC1CCN(Cc2ccsc2)CC1,115.8%
8,CN1CCc2cc(C(CNS(=O)(=O)c3cccs3)N3CCCC3)ccc21 (centres undefined),-7.457%
9,CN(C)Cc1ccnc(C2CN(Cc3c(F)cccc3F)CCO2)n1 (centres undefined),127%
10,CN1CCC(N2CCC(CN(Cc3ccncc3)C3CCC3)CC2)CC1,7.68%
11,Cc1ccoc1C(=O)N1CC[C@H]2[C@H](C[C@@H](CN3CCCC3)N2C)C1.O=C(O)C(F)(F)F.O=C(O)C(F)(F)F,96.15%
12,CCc1ccc(C2COCCN2C(=O)NCc2cccc(C#N)c2)o1 (centres undefined),-15.12%
13,Cn1ccnc1CN1CCC2(CC1)CN(Cc1ccccc1)C(=O)CO2.O=C(O)C(F)(F)F,-7.87%
14,CC(C)N1CCC(C(=O)N2CCN(c3cccc(C(=O)O)c3)CC2)CC1,106.6%
15,O=C(Nc1ccccc1F)N(CCO)CCOCC(F)(F)F,-14.38%
16,CC(=O)c1ccc(N2CCN(C(=O)c3cc(C(C)C)nn3C)CC2)cc1,-2.718%
17,O=C1CC(c2ccc(F)cc2)c2cnn(C3CCCC3)c2N1 (centres undefined),-2.721%
18,O=C(CCCc1ccccc1)N1CCCC(n2cncn2)C1 (centres undefined),103%
19,O=C(C1CC1)N1C[C@H]2CNC[C@@]2(C(=O)NCCCc2ccccc2)C1,-23.56%
20,O=C(NC1CCN(c2cccc(C(F)(F)F)n2)CC1)C1CC1,-2.588%
21,CNC(=O)c1ccc(Cn2ccnc2S(C)(=O)=O)cc1,-4.025%
22,O=C(NCCN1CCCCCC1=O)c1ccn(-c2ccc(F)cc2)n1,0.8221%
23,CCc1noc(CNc2ccc(F)cc2OCC2CC2)n1,-5.752%
24,COCC1CCN(Cc2cc(O)c3c(C)ccc(C)c3n2)CC1,5.678%
25,Cn1cnnc1C1CCCN(C(=O)c2cnc3ccccc3n2)C1 (centres undefined),-5.928%
26,COc1ccccc1OCCN1CCC(N2CCNC2=O)CC1,-7.605%
